The results in this text go back to paper PMC2807882, “Conservation of DNA-binding specificity and oligomerisation properties within the p53 family”.

Some targets named below: Hsp53 (Homo sapiens, UniProt P04637 1-393); Xlp53 (Xenopus laevis, UniProt Q7T1D0 1-362); Mmp53 (Mus musculus, UniProt P02340 1-390).
Holding throughout (test): fluorescence anisotropy competition titration; 25 mM sodium phosphate (purification buffer pH 7.2), 225 mM NaCl, 10% v/v glycerol, 5 mM DTT, 0.2 mg/mL BSA, 22 C; low values mean tight binding
Conditions in all cases: protein: recombinant; tags: N-terminal 6xHis-lipoyl-TEV tag, cleaved; chain copies: 4; dsDNA, one strand shown
(Fluorescence polarisation rises when a labelled molecule tumbles more slowly, as on binding a larger partner.)

In another experiment the target is T1, Dmp53 (Drosophila melanogaster, UniProt Q9N6D8 1-385).
T1 sequence: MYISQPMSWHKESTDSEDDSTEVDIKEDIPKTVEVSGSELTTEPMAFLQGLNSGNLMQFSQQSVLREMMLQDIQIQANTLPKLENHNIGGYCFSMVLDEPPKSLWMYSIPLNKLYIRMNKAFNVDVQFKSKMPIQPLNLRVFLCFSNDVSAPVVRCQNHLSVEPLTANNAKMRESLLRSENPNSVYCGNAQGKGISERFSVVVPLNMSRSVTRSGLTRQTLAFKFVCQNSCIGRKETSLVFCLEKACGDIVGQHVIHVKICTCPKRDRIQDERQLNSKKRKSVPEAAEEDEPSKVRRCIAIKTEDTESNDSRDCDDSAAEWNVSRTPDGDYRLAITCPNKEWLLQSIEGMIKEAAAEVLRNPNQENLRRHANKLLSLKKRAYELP

For a further experiment, the target named is T2, Drp53 (Danio rerio, UniProt P79734 1-373).
T2 sequence: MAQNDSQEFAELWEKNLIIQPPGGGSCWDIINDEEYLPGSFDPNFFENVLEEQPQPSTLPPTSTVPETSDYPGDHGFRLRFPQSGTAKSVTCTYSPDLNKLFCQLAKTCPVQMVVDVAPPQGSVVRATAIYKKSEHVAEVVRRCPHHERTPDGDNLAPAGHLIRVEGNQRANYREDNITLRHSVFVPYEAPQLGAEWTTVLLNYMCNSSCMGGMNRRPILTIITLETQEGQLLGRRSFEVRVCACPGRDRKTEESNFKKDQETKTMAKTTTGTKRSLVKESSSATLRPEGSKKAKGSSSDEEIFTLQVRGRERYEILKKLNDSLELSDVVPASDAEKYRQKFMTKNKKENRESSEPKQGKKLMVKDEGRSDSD

The target in a further experiment is T3, ΔNp63α (Homo sapiens, UniProt Q9H3D4-2 1-586).
T3 sequence: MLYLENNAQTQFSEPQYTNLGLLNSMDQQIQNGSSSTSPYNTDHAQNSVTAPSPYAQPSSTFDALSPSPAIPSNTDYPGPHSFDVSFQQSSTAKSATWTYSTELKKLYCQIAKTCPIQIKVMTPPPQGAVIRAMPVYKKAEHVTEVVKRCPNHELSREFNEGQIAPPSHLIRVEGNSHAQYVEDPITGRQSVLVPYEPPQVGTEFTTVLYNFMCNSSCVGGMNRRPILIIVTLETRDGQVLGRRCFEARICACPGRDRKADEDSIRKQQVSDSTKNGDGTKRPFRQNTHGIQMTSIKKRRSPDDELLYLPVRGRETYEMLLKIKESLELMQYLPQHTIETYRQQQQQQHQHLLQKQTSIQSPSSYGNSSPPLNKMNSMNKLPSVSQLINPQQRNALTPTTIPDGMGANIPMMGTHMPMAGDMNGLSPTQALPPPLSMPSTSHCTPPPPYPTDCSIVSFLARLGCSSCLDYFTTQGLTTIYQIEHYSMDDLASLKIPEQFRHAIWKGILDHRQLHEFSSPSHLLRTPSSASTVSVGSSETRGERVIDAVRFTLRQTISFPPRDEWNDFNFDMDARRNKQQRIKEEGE

The target in another experiment is T4, ΔNp63β (Homo sapiens, UniProt Q9H3D4-4 1-461).
T4 sequence: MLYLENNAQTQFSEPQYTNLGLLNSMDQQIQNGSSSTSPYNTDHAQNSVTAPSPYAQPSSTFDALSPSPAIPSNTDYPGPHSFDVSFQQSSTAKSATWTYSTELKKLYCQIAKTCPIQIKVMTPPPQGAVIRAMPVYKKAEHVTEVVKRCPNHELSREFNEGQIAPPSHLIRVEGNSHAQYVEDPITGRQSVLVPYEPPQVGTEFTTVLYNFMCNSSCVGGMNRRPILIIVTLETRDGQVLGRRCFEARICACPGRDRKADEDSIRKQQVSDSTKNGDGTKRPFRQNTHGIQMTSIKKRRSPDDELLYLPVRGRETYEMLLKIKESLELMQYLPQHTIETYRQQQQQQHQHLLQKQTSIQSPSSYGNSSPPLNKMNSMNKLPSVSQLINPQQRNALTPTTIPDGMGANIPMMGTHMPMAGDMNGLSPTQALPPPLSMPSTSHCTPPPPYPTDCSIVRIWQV

In a further experiment the target is T5, ΔNp63γ (Homo sapiens, UniProt Q9H3D4-6 1-393).
T5 sequence: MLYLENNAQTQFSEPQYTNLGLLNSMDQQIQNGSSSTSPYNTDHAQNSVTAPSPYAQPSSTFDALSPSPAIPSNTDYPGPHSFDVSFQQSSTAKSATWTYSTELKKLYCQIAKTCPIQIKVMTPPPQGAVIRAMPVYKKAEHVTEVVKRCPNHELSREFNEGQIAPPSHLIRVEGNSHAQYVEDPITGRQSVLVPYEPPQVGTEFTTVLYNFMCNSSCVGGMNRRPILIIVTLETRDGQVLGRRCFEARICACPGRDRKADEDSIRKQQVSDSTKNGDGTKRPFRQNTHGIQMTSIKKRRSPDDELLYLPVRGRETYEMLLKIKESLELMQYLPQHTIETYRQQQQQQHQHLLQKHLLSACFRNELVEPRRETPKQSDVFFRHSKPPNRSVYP

In a further experiment the target is T6, ΔNp73β (Homo sapiens, UniProt O15350-9 1-450).
T6 sequence: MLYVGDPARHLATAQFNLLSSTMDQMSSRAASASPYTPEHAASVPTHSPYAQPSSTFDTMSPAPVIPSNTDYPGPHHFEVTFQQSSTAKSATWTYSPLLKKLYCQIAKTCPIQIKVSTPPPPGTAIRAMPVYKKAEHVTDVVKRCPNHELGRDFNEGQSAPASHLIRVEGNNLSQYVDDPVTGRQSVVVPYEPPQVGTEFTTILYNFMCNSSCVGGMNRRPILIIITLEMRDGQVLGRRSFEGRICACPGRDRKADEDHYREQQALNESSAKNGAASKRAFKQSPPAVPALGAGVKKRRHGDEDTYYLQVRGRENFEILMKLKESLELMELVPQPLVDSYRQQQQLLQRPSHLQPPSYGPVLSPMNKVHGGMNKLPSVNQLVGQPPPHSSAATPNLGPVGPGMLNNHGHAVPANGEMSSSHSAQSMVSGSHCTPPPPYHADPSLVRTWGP

In the next experiment the target is T7, p73CT (Homo sapiens, UniProt O15350 104-383).
T7 sequence: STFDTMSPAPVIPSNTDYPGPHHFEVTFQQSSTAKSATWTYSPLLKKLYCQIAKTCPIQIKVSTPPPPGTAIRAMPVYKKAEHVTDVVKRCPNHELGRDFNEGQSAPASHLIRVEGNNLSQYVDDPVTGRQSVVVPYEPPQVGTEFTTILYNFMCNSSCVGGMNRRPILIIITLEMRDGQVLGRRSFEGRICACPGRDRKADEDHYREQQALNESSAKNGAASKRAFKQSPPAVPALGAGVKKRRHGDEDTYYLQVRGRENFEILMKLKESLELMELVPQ

Chain of Hsp53 (P04637 whole entry): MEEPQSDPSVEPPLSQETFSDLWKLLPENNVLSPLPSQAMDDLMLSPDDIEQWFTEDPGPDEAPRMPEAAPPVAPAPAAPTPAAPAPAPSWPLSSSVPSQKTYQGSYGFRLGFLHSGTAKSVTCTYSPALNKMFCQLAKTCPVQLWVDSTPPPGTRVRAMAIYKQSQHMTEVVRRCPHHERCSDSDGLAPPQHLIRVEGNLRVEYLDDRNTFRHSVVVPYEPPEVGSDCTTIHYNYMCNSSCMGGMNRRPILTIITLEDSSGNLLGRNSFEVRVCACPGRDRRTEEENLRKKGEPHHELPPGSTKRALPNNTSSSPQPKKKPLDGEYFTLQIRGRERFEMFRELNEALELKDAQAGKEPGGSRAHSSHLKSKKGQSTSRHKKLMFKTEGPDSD
Chain of Mmp53 (P02340 whole entry): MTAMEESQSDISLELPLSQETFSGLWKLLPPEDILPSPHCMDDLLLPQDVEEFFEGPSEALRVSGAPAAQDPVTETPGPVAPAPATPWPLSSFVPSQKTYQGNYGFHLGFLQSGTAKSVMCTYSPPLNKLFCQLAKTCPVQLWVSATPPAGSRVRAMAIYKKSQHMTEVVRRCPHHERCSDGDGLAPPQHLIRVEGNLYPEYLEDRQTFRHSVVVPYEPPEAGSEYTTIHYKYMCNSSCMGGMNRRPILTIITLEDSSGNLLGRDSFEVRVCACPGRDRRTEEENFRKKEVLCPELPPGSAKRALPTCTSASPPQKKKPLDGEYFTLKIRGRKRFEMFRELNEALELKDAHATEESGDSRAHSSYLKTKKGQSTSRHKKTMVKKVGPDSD
Chain of Xlp53 (Q7T1D0 entry or part of it): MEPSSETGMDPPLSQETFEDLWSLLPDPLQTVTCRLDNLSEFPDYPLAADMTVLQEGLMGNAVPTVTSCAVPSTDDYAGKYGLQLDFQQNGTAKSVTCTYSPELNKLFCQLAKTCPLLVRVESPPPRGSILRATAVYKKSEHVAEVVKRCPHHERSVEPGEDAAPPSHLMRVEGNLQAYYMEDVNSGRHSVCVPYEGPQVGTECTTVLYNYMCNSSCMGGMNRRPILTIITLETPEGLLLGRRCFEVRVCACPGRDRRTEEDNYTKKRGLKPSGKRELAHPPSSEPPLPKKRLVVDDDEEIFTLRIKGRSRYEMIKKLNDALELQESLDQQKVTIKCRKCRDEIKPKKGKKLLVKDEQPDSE

As to CGCGGACATTTCCGGACATGTCCCGC, the binding signal with Dmp53 was 1.55 delta log10 Kd; with Drp53 it was 1.37 delta log10 Kd; with Hsp53, 0.44 delta log10 Kd; with Xlp53, 0.88 delta log10 Kd; with ΔNp63α, 1.1 delta log10 Kd; with ΔNp63β, 1.2 delta log10 Kd. Further, the binding signal with ΔNp63γ amounted to 1.46 delta log10 Kd; with ΔNp73β, 1.43 delta log10 Kd; with Mmp53 it was 0.65 delta log10 Kd; in the experiment with p73CT, 1.58 delta log10 Kd.
Turning to CGCGCACATGTCCGGACATGTCCCGC, the binding signal in the experiment with Dmp53 came out at 0.21 delta log10 Kd; with Drp53, 0.41 delta log10 Kd; with Hsp53, 0.37 delta log10 Kd; with Xlp53, 0.27 delta log10 Kd; with ΔNp63α, 0.15 delta log10 Kd; in the experiment with ΔNp63β, 0.36 delta log10 Kd. The binding signal was 0.37 delta log10 Kd in the experiment with ΔNp63γ, 0.44 delta log10 Kd with ΔNp73β, 0.28 delta log10 Kd in the experiment with Mmp53 and 0.39 delta log10 Kd in the experiment with p73CT.
Take CGCGGTCATGTCCGGACATGTCCCGC: the binding signal was 0.36 delta log10 Kd with Dmp53; 0.48 delta log10 Kd in the experiment with Drp53; 0.42 delta log10 Kd with Hsp53; 0.35 delta log10 Kd with Xlp53; 0.53 delta log10 Kd in the experiment with ΔNp63β; 0.49 delta log10 Kd with ΔNp63γ. The binding signal in the experiment with Mmp53 amounted to 0.29 delta log10 Kd.
As to CGCGGACAAGTCCGGACATGTCCCGC, the binding signal with Dmp53 was determined as 0.22 delta log10 Kd; with Drp53, 0.35 delta log10 Kd; with Hsp53, 0.16 delta log10 Kd; with Xlp53, 0.18 delta log10 Kd; in the experiment with ΔNp63α it was 0.02 delta log10 Kd; with ΔNp63β, 0.15 delta log10 Kd. The binding signal with ΔNp63γ worked out at 0.19 delta log10 Kd; with ΔNp73β, 0.12 delta log10 Kd; in the experiment with Mmp53, 0.27 delta log10 Kd; with p73CT, 0.19 delta log10 Kd.
With CGCGGCCATGTCCGGACATGTCCCGC, the binding signal was determined as 0.75 delta log10 Kd in the experiment with Dmp53; 0.86 delta log10 Kd with Drp53; 0.66 delta log10 Kd with Hsp53; 0.82 delta log10 Kd in the experiment with Xlp53; 0.88 delta log10 Kd with ΔNp63β; 0.93 delta log10 Kd in the experiment with ΔNp63γ. Besides, the binding signal in the experiment with Mmp53 came to 0.46 delta log10 Kd.
As to CGCCGACATGTCCGGACATGTCCCGC, the binding signal is 0.03 delta log10 Kd with Dmp53; 0.15 delta log10 Kd with Drp53; 0.17 delta log10 Kd with Hsp53; 0.1 delta log10 Kd with Xlp53; 0.04 delta log10 Kd with ΔNp63α; 0.07 delta log10 Kd with ΔNp63β. Moreover, the binding signal stood at 0.09 delta log10 Kd with ΔNp63γ, 0 delta log10 Kd in the experiment with ΔNp73β, 0.15 delta log10 Kd in the experiment with Mmp53 and 0.06 delta log10 Kd with p73CT.
Regarding CGCGGACATATCCGGACATGTCCCGC, the binding signal with Dmp53 was 0.98 delta log10 Kd; with Drp53, 1.14 delta log10 Kd; with Hsp53, 0.83 delta log10 Kd; with Xlp53 it was 1.01 delta log10 Kd; in the experiment with ΔNp63α, 0.92 delta log10 Kd; in the experiment with ΔNp63β it was 1.2 delta log10 Kd. The binding signal came to 1.31 delta log10 Kd with ΔNp63γ, 1.32 delta log10 Kd in the experiment with ΔNp73β, 0.63 delta log10 Kd with Mmp53 and 1.44 delta log10 Kd with p73CT.
Regarding CGCGGACATGTCTGGACATGTCCCGC, the binding signal came to 0.03 delta log10 Kd in the experiment with Dmp53; 0.02 delta log10 Kd with Drp53; 0.13 delta log10 Kd with Hsp53; 0.07 delta log10 Kd with Xlp53; 0.04 delta log10 Kd with ΔNp63α; 0.05 delta log10 Kd in the experiment with ΔNp63β. The binding signal was determined as 0.05 delta log10 Kd in the experiment with ΔNp63γ, 0 delta log10 Kd with ΔNp73β, 0.11 delta log10 Kd with Mmp53 and 0.08 delta log10 Kd in the experiment with p73CT.
